Screens from PubChem.
In the library only some 2.4% were active in any assay of this set; here they are far more common.
D2 PAM-1: Beta-Arrestin HTS for Positive Allosteric Modulators of the Human D2 Dopamine Receptor: Potentiators; DiscoveRx D2 beta-arrestin cells, luminescence, 90 min; 100% = 57 uM dopamine signal; potentiation, % (test concentration not listed); D(2) dopamine receptor (Homo sapiens), P14416; AID 624464, 2012; 360,000 tested, 0.23% active; in the data active = potentiation above about 50%
Target sequence (P14416 whole entry, looked up): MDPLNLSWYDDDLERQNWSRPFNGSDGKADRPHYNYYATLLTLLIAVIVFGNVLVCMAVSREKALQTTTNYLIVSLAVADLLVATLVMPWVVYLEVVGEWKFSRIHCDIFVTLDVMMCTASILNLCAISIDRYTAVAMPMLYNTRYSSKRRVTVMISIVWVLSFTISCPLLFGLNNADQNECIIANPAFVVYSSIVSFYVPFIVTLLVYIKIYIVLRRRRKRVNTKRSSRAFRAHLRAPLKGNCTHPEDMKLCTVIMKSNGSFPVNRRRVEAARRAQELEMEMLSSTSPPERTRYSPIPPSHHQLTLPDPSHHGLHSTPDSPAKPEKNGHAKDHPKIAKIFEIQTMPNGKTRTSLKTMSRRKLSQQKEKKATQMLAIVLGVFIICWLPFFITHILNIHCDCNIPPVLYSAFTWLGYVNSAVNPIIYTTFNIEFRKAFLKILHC
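PathHunter beta-arrestin assay in DiscoveRx D2 cells. Compounds were added with an EC20 of dopamine (50 nM final) for 90 min at 37 deg C. Luminescence was read 1 h after detection reagent, with 57 uM dopamine as the EC100 control.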
D2 PAM-2: HTS Assay for Positive Allosteric Modulators of the Human D2 Dopamine Receptor: Primary Screen for Potentiators. HEK293 T-REx D2, calcium flux, EC20 dopamine potentiation. potentiation, % at 10 µM. 340,000 tested, 0.34% active. AID 485347, 2010;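 active = potentiation over 3 SD above the plate norm, cut at about 30% in these data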; note: 0% is about no effect
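Using a no-wash calcium dye in inducible, force-coupled HEK293 Trex cells expressing D2, we tracked fluorescence each second for 180 s after compound, then for 180 s after EC20 dopamine to detect augmented signalling.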
D2 antagonist: HTS Assay for Allosteric Antagonists of the Human D2 Dopamine Receptor: Primary Screen for Antagonists; D(2) dopamine receptor (Homo sapiens), P14416; HEK293 TREx D2 cells, calcium flux, dopamine EC80; inhibition, % at 10 µM; 340,000 tested, 2% active; in the data active = inhibition above about 30%; inactive = below that, where a call was filed; note: 0% is about no effect
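Calcium flux kinetic readout in an inducible HEK293 TREx D2 line plated overnight at 30 C. After 180 s compound exposure, an EC80 dopamine challenge follows with another 180 s kinetic read to detect antagonism.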
D2 ag-1: HTS Assay for Allosteric Agonists of the Human D2 Dopamine Receptor: Primary Screen for Agonists | D(2) dopamine receptor (Homo sapiens), P14416 | AID 485358, 2010 | 340,000 tested, 0.53% active | HEK293 T-REx D2 cells, calcium flux agonist mode | activation, % at 2 µM;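 active = activation over 3 SD above normal in the single-dose calcium agonist read, cut at about 30% in these data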; note: 0% is about no effect
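Tetracycline-induced HEK293 Trex cells with D2 receptor force-coupled to calcium signaling, plated overnight at 30 C and loaded with no-wash calcium dye. Calcium flux read kinetically for 180 s after compound addition; responses flag agonists.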
D2 ag-2: Beta-Arrestin HTS for Positive Allosteric Modulators of the Human D2 Dopamine Receptor: Agonists; DiscoveRx PathHunter D2 beta-arrestin, luminescence, 90 min; 100% = 57 uM dopamine signal; AID 624465, 2012; 360,000 tested, 0.084% active; D(2) dopamine receptor (Homo sapiens), P14416; activation, % (no concentration beside the values); in the data active = activation above about 40%
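DiscoveRx PathHunter D2 beta-arrestin cells (2,100/well) attached overnight, then compound-stimulated 90 min at 37 C in HBSS/10 mM HEPES/0.1% Tween-20 buffer; beta-galactosidase complementation read by luminescence after 1 h at ambient temperature. Dopamine 57 uM final (EC100) as control.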
Numbers without * were called inactive.

What do the screens show for `Cc1sc2ncnc(SCC(=O)NC3CCCC3)c2c1C`?
D2 PAM-1: -0.8; D2 antagonist: 31.8*; D2 ag-1: -3.3; D2 ag-2: -2.5

Results for O=C(CN1C(=O)S/C(=C\c2cccs2)C1=O)Nc1ccc(C(=O)O)c(O)c1 ?
D2 PAM-1: -6.2; D2 PAM-2: 8.0; D2 antagonist: 39.8*; D2 ag-1: -1.1; D2 ag-2: -1.5

How did CCN(CC)C(=O)CSc1nc(-c2ccccc2)cc(-c2ccc(OC)cc2)c1C#N do in these assays?
D2 PAM-2: 7.9; D2 ag-1: -0.3

What do the screens show for `COc1ccc2c(c1)cc1c(=O)n(CC(=O)NCCCc3ccccc3)nc(C)n12`?
D2 PAM-2: 19.2; D2 ag-1: 0.0

What do the screens show for `COc1ccc(-c2c3c(cc4ncn(Cc5ccccc5)c24)COC3=O)cc1`?
D2 PAM-1: -2.2; D2 PAM-2: -11.8; D2 antagonist: 2.4; D2 ag-1: -0.8; D2 ag-2: -2.2

Results for CN(C)CCCN1c2ccccc2Sc2ccc(C(F)(F)F)cc21 ?
D2 PAM-1: -21.5; D2 PAM-2: -28.5; D2 antagonist: 94.9*; D2 ag-1: 1.0; D2 ag-2: 3.8

How did C/C=C/C=C\C(=O)Nc1cccc(C2=NOC3(C2)C[C@H](C(N)=O)N(C(=O)CC#N)C3)c1 (some centres undefined) do in these assays?
D2 PAM-1: -3.9; D2 PAM-2: -3.4; D2 antagonist: 33.2*; D2 ag-1: -0.4; D2 ag-2: -6.4

How did CC(C)N(c1ccccc1)c1ccc(NC(=S)NCCN(C)C)cc1 do in these assays?
D2 PAM-1: -0.4; D2 PAM-2: -28.6; D2 antagonist: 82.5*; D2 ag-1: 1.2; D2 ag-2: 4.8

Results for CN(C)c1ccc(CNC(=O)c2ccccc2NC(=O)c2nsc3ccccc23)cc1 ?
D2 PAM-2: -7.3

What do the screens show for `Cc1ccc(S(=O)(=O)Cc2ccc(C(=O)N3CCc4ccccc4C3)o2)cc1`?
D2 PAM-1: -9.8; D2 PAM-2: 57.6*; D2 antagonist: -15.8; D2 ag-1: 0.1; D2 ag-2: 0.7

What do the screens show for `Brc1ccccc1-c1nnc(COc2cccc3cccnc23)o1`?
D2 PAM-1: 19.7; D2 PAM-2: 0.2; D2 antagonist: 38.3*; D2 ag-1: 0.6; D2 ag-2: 7.5

What do the screens show for `C/C(=N/NS(=O)(=O)c1ccc(CC(C)C)cc1)c1ccncc1`?
D2 PAM-1: -10.7; D2 PAM-2: 11.9; D2 antagonist: 9.0; D2 ag-1: 1.2; D2 ag-2: 4.9

How did COCCCN1C(=O)C(CC(=O)NCCCN(C)C)CC(C(=O)N(C(C)C)C(C)C)=C1C (centres undefined) do in these assays?
D2 PAM-1: -2.8; D2 ag-2: -4.8

What do the screens show for `CC(C)(C)c1ccc(C(=O)NCCCNC(=O)c2ccco2)cc1`?
D2 PAM-1: -3.5; D2 PAM-2: -3.0; D2 antagonist: 12.8; D2 ag-1: 0.2; D2 ag-2: -2.6

How did Cc1sc2nc(CSC(C)C(=O)NC3(C#N)CCCCC3)[nH]c(=O)c2c1C (centres undefined) do in these assays?
D2 PAM-1: -28.3; D2 PAM-2: -5.6; D2 antagonist: 38.3*; D2 ag-1: -0.3; D2 ag-2: -6.5

What do the screens show for `Cc1ccc(C)c(N2N=C(C(=O)Nc3ccc(N4CCOCC4)cc3)CCC2=O)c1`?
D2 PAM-1: -11.4; D2 PAM-2: 0.2; D2 antagonist: 35.1*; D2 ag-1: -0.4; D2 ag-2: -3.2

What do the screens show for `CC(=O)Nc1ccc(NC(=O)c2ccc([N+](=O)[O-])cc2Cl)cc1`?
D2 PAM-1: -2.4; D2 PAM-2: -14.8; D2 antagonist: 16.5; D2 ag-1: 2.7; D2 ag-2: 0.3

Results for NC1=NC[C@H](Cc2ccc(O)cc2)N1CCc1cccc(F)c1 ?
D2 PAM-1: -7.8; D2 PAM-2: 4.3; D2 antagonist: 38.9*; D2 ag-1: 0.1; D2 ag-2: -2.4
